Laboratory results published in the supplement of paper PMC6992640.

Each compound was assayed on HCI01 (cells of a triple-negative basal-like breast cancer xenograft) (assay: cell viability of combination (% of vehicle); higher = less cytotoxic). Settings: 1 µM; 72 h; partner dose: 10 nM.
Description: (§1)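 PDX cells were treated for 72 h with each drug at 1 µM plus afatinib (10 nM; 1 µM for WHIM30). Luciferase viability is expressed as percent of vehicle.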

Row | SMILES | cell viability of combination
1 | Oc1c(Cl)cc(Cl)c2cccnc12 [Chloroxine] + CN(C)C/C=C/C(=O)Nc1cc2c(Nc3ccc(F)c(Cl)c3)ncnc2cc1O[C@H]1CCOC1 [Afatinib] | 56.1
2 | CNC(=O)c1cc(Oc2ccc(NC(=O)Nc3ccc(Cl)c(C(F)(F)F)c3)c(F)c2)ccn1 [Regorafenib] + CN(C)C/C=C/C(=O)Nc1cc2c(Nc3ccc(F)c(Cl)c3)ncnc2cc1O[C@H]1CCOC1 [Afatinib] | 46.8
3 | CC(C)Nc1cc(-c2c[nH]c(C(=O)NC(CO)c3cccc(Cl)c3)c2)c(Cl)cn1 (configuration not stated) + CN(C)C/C=C/C(=O)Nc1cc2c(Nc3ccc(F)c(Cl)c3)ncnc2cc1O[C@H]1CCOC1 [Afatinib] | 50.7
4 | COc1cc2c(Nc3ccc(Br)cc3F)ncnc2cc1OCC1CCN(C)CC1 [Vandetanib (ZD6474)] + CN(C)C/C=C/C(=O)Nc1cc2c(Nc3ccc(F)c(Cl)c3)ncnc2cc1O[C@H]1CCOC1 [Afatinib] | 47.3
5 | O=C(O)CO.[NH2-].[NH2-].[Pt+2] [Nedaplatin] + CN(C)C/C=C/C(=O)Nc1cc2c(Nc3ccc(F)c(Cl)c3)ncnc2cc1O[C@H]1CCOC1 [Afatinib] | 49.9
6 | CC(CCC(=O)O)C1CCC2C3CCC4CC(O)CCC4(C)C3CCC12C (configuration not stated) [Lithocholic Acid] + CN(C)C/C=C/C(=O)Nc1cc2c(Nc3ccc(F)c(Cl)c3)ncnc2cc1O[C@H]1CCOC1 [Afatinib] | 45.1
7 | CO[C@@]12[C@H](COC(N)=O)C3=C(C(=O)C(C)=C(N)C3=O)N1C[C@@H]1N[C@@H]12 [Mitomycin C] + CN(C)C/C=C/C(=O)Nc1cc2c(Nc3ccc(F)c(Cl)c3)ncnc2cc1O[C@H]1CCOC1 [Afatinib] | 36
8 | CC1(C)Cc2c(-c3ccccc3)c(-c3ccc(Cl)cc3)c(CC(=O)O)n2C1 [Licofelone] + CN(C)C/C=C/C(=O)Nc1cc2c(Nc3ccc(F)c(Cl)c3)ncnc2cc1O[C@H]1CCOC1 [Afatinib] | 66.1

What follows are compounds tested on UCD52 (cells of a triple-negative basal-like breast cancer xenograft) in the same assay as above. Settings: 1 µM; 72 h; partner dose: 10 nM.
Description: as §1

Row | SMILES | cell viability of combination
9 | CC(O)C(=O)O.CCOc1ccc2nc3cc(N)ccc3c(N)c2c1.O [Ethacridine lactate monohydrate] + CN(C)C/C=C/C(=O)Nc1cc2c(Nc3ccc(F)c(Cl)c3)ncnc2cc1O[C@H]1CCOC1 [Afatinib] | 70.5
10 | O=C(c1ccc(F)c(F)c1Nc1ccc(I)cc1F)N1CC(O)(C2CCCCN2)C1 (configuration not stated) [Cobimetinib] + CN(C)C/C=C/C(=O)Nc1cc2c(Nc3ccc(F)c(Cl)c3)ncnc2cc1O[C@H]1CCOC1 [Afatinib] | 36.5
11 | CCOc1cc2ncc(C#N)c(Nc3ccc(OCc4ccccn4)c(Cl)c3)c2cc1NC(=O)C=CCN(C)C [Neratinib (HKI-272)] + CN(C)C/C=C/C(=O)Nc1cc2c(Nc3ccc(F)c(Cl)c3)ncnc2cc1O[C@H]1CCOC1 [Afatinib] | 50.9
12 | CC(NCCCc1cccc(C(F)(F)F)c1)c1cccc2ccccc12.Cl (configuration not stated) [Cinacalcet HCl] + CN(C)C/C=C/C(=O)Nc1cc2c(Nc3ccc(F)c(Cl)c3)ncnc2cc1O[C@H]1CCOC1 [Afatinib] | 67.7
13 | Cc1c(Cl)cccc1Nc1ccccc1C(=O)O [Tolfenamic Acid] + CN(C)C/C=C/C(=O)Nc1cc2c(Nc3ccc(F)c(Cl)c3)ncnc2cc1O[C@H]1CCOC1 [Afatinib] | 78.5
14 | CC[C@H](C)[C@H]1O[C@]2(CC[C@@H]1C)C[C@@H]1C[C@@H](C/C=C(\C)[C@@H](O[C@H]3C[C@H](OC)[C@@H](O[C@H]4C[C@H](OC)[C@@H](O)[C@H](C)O4)[C@H](C)O3)[C@@H](C)/C=C/C=C3\CO[C@@H]4[C@H](O)C(C)=C[C@@H](C(=O)O1)[C@]34O)O2 [Ivermectin] + CN(C)C/C=C/C(=O)Nc1cc2c(Nc3ccc(F)c(Cl)c3)ncnc2cc1O[C@H]1CCOC1 [Afatinib] | 45.8
15 | CCC(=C(c1ccccc1)c1ccc(OCCN(C)C)cc1)c1ccccc1.O=C(O)CC(O)(CC(=O)O)C(=O)O [Tamoxifen Citrate] + CN(C)C/C=C/C(=O)Nc1cc2c(Nc3ccc(F)c(Cl)c3)ncnc2cc1O[C@H]1CCOC1 [Afatinib] | 69.5
16 | Cc1cccc(CN2CCN(C(c3ccccc3)c3ccc(Cl)cc3)CC2)c1.Cl.Cl (configuration not stated) [Meclizine 2HCl] + CN(C)C/C=C/C(=O)Nc1cc2c(Nc3ccc(F)c(Cl)c3)ncnc2cc1O[C@H]1CCOC1 [Afatinib] | 68.6
17 | CCCCCCCCc1ccc(CCC(N)(CO)CO)cc1.Cl [Fingolimod (FTY720)] + CN(C)C/C=C/C(=O)Nc1cc2c(Nc3ccc(F)c(Cl)c3)ncnc2cc1O[C@H]1CCOC1 [Afatinib] | 69.9
18 | COc1ccc(C[C@H](N)C(=O)N[C@@H]2[C@H](O)[C@H](n3cnc4c(N(C)C)ncnc43)O[C@@H]2CO)cc1.Cl.Cl [Puromycin dihydrochloride] + CN(C)C/C=C/C(=O)Nc1cc2c(Nc3ccc(F)c(Cl)c3)ncnc2cc1O[C@H]1CCOC1 [Afatinib] | 18.2
19 | CCN(CC)CCCC(C)Nc1ccnc2cc(Cl)ccc12.O=P(O)(O)O.O=P(O)(O)O (configuration not stated) [Chloroquine diphosphate] + CN(C)C/C=C/C(=O)Nc1cc2c(Nc3ccc(F)c(Cl)c3)ncnc2cc1O[C@H]1CCOC1 [Afatinib] | 48.5
20 | C=C1C(=CC=C2CCCC3(C)C2CCC3C(C)CCCC(C)C)CC(O)CC1O (configuration not stated) [Alfacalcidol] + CN(C)C/C=C/C(=O)Nc1cc2c(Nc3ccc(F)c(Cl)c3)ncnc2cc1O[C@H]1CCOC1 [Afatinib] | 50
21 | Nc1ncn(C2OC(CO)C(O)C2O)c(=O)n1 (configuration not stated) [5-Azacytidine] + CN(C)C/C=C/C(=O)Nc1cc2c(Nc3ccc(F)c(Cl)c3)ncnc2cc1O[C@H]1CCOC1 [Afatinib] | 58.5
22 | CN(C)c1ccc(C(=C2C=CC(=[N+](C)C)C=C2)c2ccc(N(C)C)cc2)cc1.[Cl-] [Crystal Violet] + CN(C)C/C=C/C(=O)Nc1cc2c(Nc3ccc(F)c(Cl)c3)ncnc2cc1O[C@H]1CCOC1 [Afatinib] | 41
23 | CCOC(=O)C1=C(COCCN)NC(C)=C(C(=O)OC)C1c1ccccc1Cl (configuration not stated) [Amlodipine] + CN(C)C/C=C/C(=O)Nc1cc2c(Nc3ccc(F)c(Cl)c3)ncnc2cc1O[C@H]1CCOC1 [Afatinib] | 79.6
24 | CN1CCN(c2ccc(C(=O)/N=c3\[nH][nH]c4ccc(Cc5cc(F)cc(F)c5)cc34)c(NC3CCOCC3)c2)CC1 [Entrectinib] + CN(C)C/C=C/C(=O)Nc1cc2c(Nc3ccc(F)c(Cl)c3)ncnc2cc1O[C@H]1CCOC1 [Afatinib] | 54.3
25 | Nc1ccn(C2OC(CO)C(O)C2O)c(=O)n1 (configuration not stated) [Cytarabine] + CN(C)C/C=C/C(=O)Nc1cc2c(Nc3ccc(F)c(Cl)c3)ncnc2cc1O[C@H]1CCOC1 [Afatinib] | 65.7
26 | Cl.Cl.O=C1c2c(O)ccc(O)c2C(=O)c2c(NCCNCCO)ccc(NCCNCCO)c21 [Mitoxantrone HCl] + CN(C)C/C=C/C(=O)Nc1cc2c(Nc3ccc(F)c(Cl)c3)ncnc2cc1O[C@H]1CCOC1 [Afatinib] | 32.2
27 | CC(C)(C)NC(=O)C1CC2CCCCC2CN1CC(O)C(Cc1ccccc1)NC(=O)C(CC(N)=O)NC(=O)c1ccc2ccccc2n1.CS(=O)(=O)O (configuration not stated) [Saquinavir mesylate] + CN(C)C/C=C/C(=O)Nc1cc2c(Nc3ccc(F)c(Cl)c3)ncnc2cc1O[C@H]1CCOC1 [Afatinib] | 61.1
28 | CO[C@H]1C[C@@H]2CC[C@@H](C)[C@@](O)(O2)C(=O)C(=O)N2CCCC[C@H]2C(=O)O[C@H]([C@H](C)C[C@@H]2CC[C@@H](O)[C@H](OC)C2)CC(=O)[C@H](C)/C=C(\C)[C@@H](O)[C@@H](OC)C(=O)[C@H](C)C[C@H](C)/C=C/C=C/C=C/1C [Rapamycin (Sirolimus)] + CN(C)C/C=C/C(=O)Nc1cc2c(Nc3ccc(F)c(Cl)c3)ncnc2cc1O[C@H]1CCOC1 [Afatinib] | 42.5
29 | COc1cccc2c1C(=O)c1c(O)c3c(c(O)c1C2=O)C[C@@](O)(C(C)=O)C[C@@H]3O[C@H]1C[C@H](N)[C@H](O)[C@H](C)O1.Cl [Daunorubicin HCl] + CN(C)C/C=C/C(=O)Nc1cc2c(Nc3ccc(F)c(Cl)c3)ncnc2cc1O[C@H]1CCOC1 [Afatinib] | 20.8
30 | CCCCCCCCCCCCCCCCOP(=O)([O-])OCC[N+](C)(C)C [Miltefosine] + CN(C)C/C=C/C(=O)Nc1cc2c(Nc3ccc(F)c(Cl)c3)ncnc2cc1O[C@H]1CCOC1 [Afatinib] | 69.5
31 | COC(=O)NC(C(=O)NC(Cc1ccccc1)C(O)CN(Cc1ccc(-c2ccccn2)cc1)NC(=O)C(NC(=O)OC)C(C)(C)C)C(C)(C)C (configuration not stated) [Atazanavir] + CN(C)C/C=C/C(=O)Nc1cc2c(Nc3ccc(F)c(Cl)c3)ncnc2cc1O[C@H]1CCOC1 [Afatinib] | 56.9
32 | CC1(C)CCC(c2ccc(Cl)cc2)=C(CN2CCN(c3ccc(C(=O)NS(=O)(=O)c4ccc(NC(CCN5CCOCC5)CSc5ccccc5)c(S(=O)(=O)C(F)(F)F)c4)cc3)CC2)C1 (configuration not stated) [ABT-263 (Navitoclax)] + CN(C)C/C=C/C(=O)Nc1cc2c(Nc3ccc(F)c(Cl)c3)ncnc2cc1O[C@H]1CCOC1 [Afatinib] | 38
